This is an account of results in the supplement of paper PMC6522484.

The test system of test [1] is DLD1. Put plainly: cell viability (CellTiter-Glo) relative to plate median (fraction of plate median); higher = more viable cells. The conditions noted are these: 5 µM; treatment time 24 h; reporter: 7TFP. In outline: (§1)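 Normalisation used webcellHTS2 in additive mode without log transformation, scaling each well's luminescence to the plate median. The luminescence was firefly luciferase or CellTiterGlo, read on a Tecan F500 from parallel plates of colorectal cancer cells stably transduced with lentiviral TCF/Wnt firefly luciferase reporters. Those cells had been given library compounds at a final 5 µM for 24 h, and two independent replicates were averaged.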
In general terms: Cellular ATP, detected with luciferase, serves as a proxy for viable cell number.

The subject of the next test is HCT116. Described as above. To be noted: 5 µM; treatment time 24 h; reporter: TCF4/Wnt. In outline: as §1
Test [2] has as its system SW480. Described as above. The conditions noted are these: 5 µM; treatment time 24 h; reporter: 7TFP. The gist of the method:
as §1

The test system of test [3] is DLD1. Put plainly: TCF/Wnt firefly luciferase reporter signal relative to plate median (fraction of plate median); higher = higher Wnt reporter signal. To be noted: 5 µM; treatment time 24 h; reporter: 7TFP. The gist of the method:
as §1

For test [4], the system named is SW480. The description is as above. The conditions noted are these: 5 µM; treatment time 24 h; reporter: 7TFP. In outline:
as §1

± gives the standard deviation of the averaged measurements.

For the compound `NC(=O)C(c1ccccc1)(c1ccccc1)[C@@H]1CCN(CCc2ccc3c(c2)CCO3)C1`, the cell viability stood at 0.873 ± 0.067 with DLD1 [1], 0.983 ± 0.0042 with HCT116 and 0.947 ± 0.03 with SW480 [2]. Further, the “TCF/Wnt firefly luciferase reporter signal” value was found to be 1.03 ± 0.094 with DLD1 [3] and 1.005 ± 0.0071 in the test on SW480 [4].

As to `COc1ccc(-c2coc3cc(OC(C)=O)cc(OC(C)=O)c3c2=O)cc1`, the cell viability in the test with DLD1 [1] amounted to 1.01 ± 0.023; with HCT116, 0.994 ± 0.079; in the test on SW480 [2] it was 0.976 ± 0.0057. In addition, the “TCF/Wnt firefly luciferase reporter signal” value with DLD1 [3] was found to be 1.34 ± 0.3; with SW480 [4], 1.23 ± 0.16.

With `OCCN1C[C@H](O)[C@@H](O)[C@H](O)[C@H]1CO`, the cell viability is 0.86 ± 0.15 in the test on DLD1 [1], 0.957 ± 0.19 with HCT116 and 0.97 ± 0.025 in the test on SW480 [2]. The “TCF/Wnt firefly luciferase reporter signal” value with DLD1 [3] is 0.954 ± 0.11; in the test on SW480 [4], 0.988 ± 0.06.
